In the library only some 28% were active in any assay of this set; here they are far more common.
CYP2C9 inhib: inhibitors of human CYP2C9; CYP2C9 Supersomes, luciferin-H conversion, luminescence; P11712; AID 777; hit rate 20% among 96,000; inhibition, % at 5 µM;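 active = blocking of liver enzyme CYP2C9 beyond about 50% at 5 µM, limit read from the data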
CYP2C19 activ: activators of human cytochrome P450 2C19 | P33261 | activation factor at 5 µM | AID 1025 | recombinant CYP2C19, luciferin-H EGE luminescence; stronger effect = higher value; 0 = fully inhibited enzyme, 1 = untreated enzyme | 96,000 tested, under 10 active;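 active = activation factor of at least 2 at 5 µM in the primary screen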;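 note: 0 = wells with 2.5 mM tranylcypromine and 1 = vehicle-only wells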
Target sequence (P33261 whole entry, looked up): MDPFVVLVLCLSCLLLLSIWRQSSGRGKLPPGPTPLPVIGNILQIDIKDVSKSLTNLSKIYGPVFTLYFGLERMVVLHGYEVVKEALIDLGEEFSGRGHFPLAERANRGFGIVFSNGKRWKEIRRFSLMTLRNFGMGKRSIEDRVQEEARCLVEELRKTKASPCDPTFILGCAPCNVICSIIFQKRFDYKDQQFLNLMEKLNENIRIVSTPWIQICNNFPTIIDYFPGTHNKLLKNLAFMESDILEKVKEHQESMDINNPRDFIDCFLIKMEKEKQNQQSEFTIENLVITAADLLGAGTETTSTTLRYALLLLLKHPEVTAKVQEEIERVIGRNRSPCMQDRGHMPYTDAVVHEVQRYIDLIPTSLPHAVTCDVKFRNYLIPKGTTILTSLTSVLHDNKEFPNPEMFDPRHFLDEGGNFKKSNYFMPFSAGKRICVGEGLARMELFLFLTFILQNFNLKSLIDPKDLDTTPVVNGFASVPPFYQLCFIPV
CYP2C19 inhib: human CYP2C19 inhibition; P33261; inhibition, % at 5 µM; CYP2C19 Supersomes, luciferin-H EGE luminescence, 30 min; hit rate 21% among 96,000;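 active = CYP2C19 inhibition above a set limit at 5 µM in the primary screen, cut at about 50% in these data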;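 note: plate controls were negative control wells for no effect and 2.5 mM tranylcypromine positive control for full effect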
D1 mod: allosteric modulators of human D1 dopamine receptor | P21728 | HEK293 D1, CRE-luciferase, dopamine EC30 potentiation; actives deviate in either direction | B-score at 10 µM | hit rate 5.9% among 58,000;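 active = luminescence count or its row- and column-corrected plate score outside the 99.7% band of the plate's sample wells, on either side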
CYP2C9 activ: increases human cytochrome P450 2C9 activity; P11712; recombinant CYP2C9, luciferin-H conversion, luminescence; stronger effect = higher value; factor 1 = untreated enzyme, 0 = blocked; activation factor at 5 µM; AID 1024; hit rate 1.4% among 96,000;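 active = activation factor of 2 or more for CYP2C9 at a 5 µM dose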;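 note: 0 = sulfaphenazole-blocked wells and 1 = vehicle-only wells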
hDAT+cocaine: changed human dopamine transporter uptake under cocaine IC80. Q01959. LLC-PK1 hDAT cells, [14C]-dopamine uptake with cocaine IC80; actives deviate in either direction. B-score at 10 µM. hit rate 1.3% among 110,000;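 active = Z score or B-score, a plate-position-corrected score, falls beyond the plate's 99.7% confidence bounds, in either direction; inactive = both scores lie inside the 99.7% bounds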;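 note: scored against the spread of the other compound wells on the same plate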
D1 PAM confirm: confirmation of human D1 dopamine receptor allosteric modulators. shares compounds with D1 mod. HEK293 D1 CRE-luciferase, dopamine EC30 potentiation; stronger effect = higher value. luminescence at 10 µM. hit rate 88% among 2,200. AID 642;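 active = luminescence in either of two replicates above the same-plate mean plus 3 SD of the low-dose dopamine control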
D1 no dopamine: activates D1 CRE-luciferase signal without dopamine present; hit rate 0.8% among 1,900; HEK293 D1 CRE-luciferase, luminescence, no dopamine; stronger effect = higher value; luminescence at 10 µM; shares compounds with D1 mod; in the data active = luminescence above about 3900
Isoprot counter: alters isoproterenol CRE-luciferase response in HEK293 cells | hit rate 63% among 2,200 | AID 647 | HEK293 D1 CRE-luciferase, isoproterenol EC30 counter-screen | shares compounds with D1 mod | calls only at 10 µM;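 active = luminescence in either replicate above plate mean of wells with a partly effective reference agonist dose plus 3 SD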;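 note: isoproterenol raises cAMP through native beta-adrenoceptor Gs so signal bypasses D1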
Starred values were filed as active, the others as inactive; i = inactive; . = no result shown; + = active, no number.

SMILES | CYP2C9 inhib | CYP2C19 activ | CYP2C19 inhib | D1 mod | CYP2C9 activ | hDAT+cocaine | D1 PAM confirm | D1 no dopamine | Isoprot counter
CN(C)c1ccc(C(CC(=O)O)NC(=O)c2ccc(Cl)cc2)cc1 (stereo unspecified) | 3 | 0.9 | 14 | 18* | 1 | 0.13 | 5248 | . | i
COc1ccc(C(C(=O)NC2CCCCC2)N(C(=O)Cc2c[nH]c3ccccc23)c2ccc(NC(C)=O)cc2)cc1OC (stereo unspecified) | 36 | 0.7 | 28 | . | 0.6 | -0.19 | . | . | .
CCN(CC)S(=O)(=O)c1ccc(NC2c3ccccc3C(=O)N2CCN2CCOCC2)cc1 (stereo unspecified) | 12 | 1.1 | -10 | -0.03 | 0.9 | -0.098 | . | . | .
COc1ccc(CNC(=O)c2c(O)c3cccc4c3n(c2=O)CCC4)cc1OC | 48 | 1.1 | -6 | 6.2* | 0.5 | -0.12 | 10888* | 1696 | +
CN(CC(=O)NCc1ccco1)S(=O)(=O)c1ccc2c(c1)n(C)c(=O)c(=O)n2C | 2 | 1.1 | -10 | 0.44 | 1 | 0.31 | . | . | .
CN1CCN(CC#CC2(O)CCCCC2)CC1 | -10 | 1.1 | -6 | -1.3 | 1.1 | 0.088 | . | . | .
CCn1c(SCC(=O)Nc2sc(C)c(C)c2C#N)nnc1C(C)C | 91* | 0 | 98* | 4.5* | 0.1 | -0.36 | 5156 | 1684 | i
Cc1ccc2cc(C#N)c(N3CCN(C)CC3)nc2c1 | . | . | . | . | . | 0.74 | . | . | .
Cc1ccc(-n2c3c(c(=O)[nH]c2=O)C(NS(=O)(=O)c2ccc(C)cc2)(C(F)(F)F)C(=O)N3)cc1 (stereo unspecified) | -20 | 1.1 | -7 | . | 1.2 | -0.94 | . | . | .
CCCCC(=O)Nc1ncc2c(n1)CC(C)(C)CC2=O | 9 | 1 | 1 | 3* | 0.9 | -1.7 | 5316 | . | i
Cc1ccccc1-c1nc(Cc2ccccc2)no1 | 9 | 0.8 | 17 | -0.0087 | 0.9 | -0.047 | . | . | .
CC1Cc2ccccc2N1C(=O)c1ccc2snnc2c1 (stereo unspecified) | 15 | 0.2 | 81* | 15* | 0.8 | 0.45 | 13280* | 1492 | +
COc1ccc(CCNC(=O)C2CC(=O)N(c3ccccc3)C2)cc1OC (stereo unspecified) | 20 | 1 | 0 | 2.9* | 0.8 | 0.0015 | 5376 | 1464 | i
c1ccc(CSc2nncn2-c2ccccn2)cc1 | 19 | 0.1 | 88* | 7.9* | 0.8 | -0.00076 | 12884* | 1752 | +
Cc1cc(N)n2ncc(-c3cccc(Br)c3)c2n1 | 72* | 0.6 | 39 | 6.4* | 0.3 | 1.2 | 10808* | 1672 | +
Cc1cc(C)n(-c2nc3c(c(=O)[nH]c(=O)n3C)n2C)n1 | -10 | 1.1 | -10 | 1.8* | 1.1 | 0.26 | 5180 | 1016 | i
CCn1cc(C(=O)OCc2ccc(F)cc2)c(=O)c2ccc(C)nc21 | 10 | 0.8 | 15 | 9.9* | 0.9 | 2.4 | 10188* | 1412 | +
COC/C=C/C1=CC2=CC(=O)C(C)(OC(=O)c3cnc4ccccc4n3)C(=O)C2=CO1 (stereo unspecified) | . | . | . | . | . | -0.23 | . | . | .
CC(C)C(OC(=O)c1ccco1)C(=O)NCc1ccco1 (stereo unspecified) | -13 | 1 | -3 | -0.084 | 1.1 | 0.18 | . | . | .
O=C1NC2(CCCCC2)N=C1c1ccc(F)cc1 | 10 | 0.8 | 17 | 2.1 | 0.9 | -0.98 | . | . | .
Cc1cc(C)n2nc(SC(C)C(=O)NCc3ccco3)nc2n1 (stereo unspecified) | 14 | 0.8 | 20 | 7.1* | 0.9 | 0.025 | 6820 | 1844 | i
COc1ccc(-n2nc(C(=O)NCC(=O)NCc3ccco3)c3ccccc3c2=O)cc1Cl | 36 | 1 | -2 | 0.89 | 0.6 | -0.00012 | . | . | .
O=C1CC(N2CCN(Cc3ccc4c(c3)OCO4)CC2)C(=O)N1CCc1ccccc1 (stereo unspecified) | 3 | 0.9 | 14 | 2.5* | 1 | 1.8 | 4952 | 960 | i

Compound activity (PubChem BioAssay)
